Screens (PubChem)
12-LOX inh – Primary qHTS assay for inhibitors of human arachidonate 12S-lipoxygenase (ALOX12): Round 2. Polyunsaturated fatty acid lipoxygenase ALOX12 (Homo sapiens), P18054. purified 12hLO, xylenol orange hydroperoxide absorbance. Potency, µM (series often up to 108 µM), without a hit: top-dose activity change, negative = inhibition, most hits filed as inhibitors. 1.1% of 580,000 active; also: potency is read from the fitted curve at half-maximal effect
Target sequence (P18054 whole entry, looked up): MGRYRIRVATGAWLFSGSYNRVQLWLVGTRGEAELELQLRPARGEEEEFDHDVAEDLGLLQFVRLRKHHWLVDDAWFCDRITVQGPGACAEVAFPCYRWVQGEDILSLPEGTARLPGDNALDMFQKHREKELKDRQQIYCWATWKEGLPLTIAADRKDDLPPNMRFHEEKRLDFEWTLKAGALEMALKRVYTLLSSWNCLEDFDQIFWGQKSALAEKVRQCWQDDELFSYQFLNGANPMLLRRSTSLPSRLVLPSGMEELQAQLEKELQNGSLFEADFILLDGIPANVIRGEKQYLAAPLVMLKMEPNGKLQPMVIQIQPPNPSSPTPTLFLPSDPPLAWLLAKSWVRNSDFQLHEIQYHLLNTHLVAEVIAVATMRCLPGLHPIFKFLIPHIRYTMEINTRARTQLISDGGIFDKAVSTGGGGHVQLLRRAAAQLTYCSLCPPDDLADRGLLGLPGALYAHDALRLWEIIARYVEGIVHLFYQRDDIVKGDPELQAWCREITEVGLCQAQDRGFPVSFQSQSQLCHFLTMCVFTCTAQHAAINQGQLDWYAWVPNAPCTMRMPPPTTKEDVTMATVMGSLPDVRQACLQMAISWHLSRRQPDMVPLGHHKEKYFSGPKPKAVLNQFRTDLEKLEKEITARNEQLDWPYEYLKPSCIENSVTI
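Purified human 12hLO (150 nM final) in 25 mM Hepes, 0.01% Triton X-100, pH 7.0 was preincubated 15 min at room temperature with compound. Then 40 uM arachidonic acid was added, 30 min. Hydroperoxide was read by Fe-XO absorbance ratio 573/405 nm.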
IL1B secr inh – qHTS for Inhibitors of Inflammasome Signaling: IL-1-beta AlphaLISA Primary Screen; THP-1 LPS/ATP IL-1B secretion, AlphaLISA, 16 h; active compounds read low; activity change, % at 57.5 µM; 4.7% of 360,000 active; AID 743279, 2014; in the data active = activity change below about -50%; inconclusive = mostly about -30% to -49%
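Secreted IL-1B measured by AlphaLISA bead assay after 16 h compound exposure of THP-1 cells; compounds (final up to 57.5 uM) added 1 h before LPS (250 ng/mL) and ATP (1.25 mM) stimulation; lower signal means less secretion.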
TDP1 cell CPT – qHTS for Inhibitors of human tyrosyl-DNA phosphodiesterase 1 (TDP1): qHTS in cells in presence of CPT. chicken DT40 Tdp1-/-;hTDP1 cells + 20 nM CPT, ATP luminescence, 48 h. Potency, µM (highest dose often 46.2 µM), without a hit: top-dose activity change, negative = growth inhibition, actives largely listed as inhibitors. 12% of 420,000 active. AID 686979, 2013; also: potency is read from the fitted curve at half-maximal effect; nearly all actives have a fitted effect of over 55% in size
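Chicken DT40 Tdp1-/- cells complemented with human TDP1, 400 cells/well, exposed to compounds plus 20 nM camptothecin for at least 48 h at 37 C; viability read as ATP content by CellTiter-Glo luminescence.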
TDP1 cell noCPT – qHTS for Inhibitors of human tyrosyl-DNA phosphodiesterase 1 (TDP1): qHTS in cells in absence of CPT | Potency, µM (doses to about 46.2 µM), for inactives: at the highest dose activity change, negative = growth inhibition, usual class: inhibitors | 15% of 420,000 active | DT40 Tdp1-/- hTDP1 cells, no CPT, ATP luminescence, 48 h; also: potency is read from the fitted curve at half-maximal effect; nearly all actives have a fitted effect of over 55% in size
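Camptothecin absent (DMSO only). Human TDP1-complemented DT40 knockout cells, 400 cells/well, 37 °C for minimum 48 hr; ATP measured via CellTiter-Glo, 30 min dark incubation, luminescence.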
HT1080 IDH1KD tx – qHTS for induction of synthetic lethality in tumor cells producing 2HG: qHTS for the HT-1080-IDH1KD cell line | 2% of 360,000 active | Potency, µM (doses to about 46.1 µM), without a hit: at the highest dose activity, negative = toxicity, most hits filed as cytotoxic | HT-1080 IDH1 knockdown viability, ATP luminescence, 48 h;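 also: potency is read from the fitted curve at half-maximal effect; 0% = DMSO wells and -100% = cell-free medium wells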
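Luminescent ATP read-out (CellTiter-Glo, 10 min at room temperature) after 48 h compound exposure at 37 °C gave viability of IDH1-knockdown HT-1080 cells. Activity was normalised to DMSO and cell-free wells, then fitted as concentration-response curves.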
HT1080NT lethal – qHTS for induction of synthetic lethality in tumor cells producing 2HG: qHTS for the HT-1080-NT fibrosarcoma cell line | 1.6% of 360,000 active | HT-1080-NT fibrosarcoma viability, CellTiter-Glo ATP luminescence, 48 h | AID 686970, 2013 | Potency, µM (top dose mostly 46.1 µM), for the others: top-dose activity, negative = less viability, hits mostly cytotoxic;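 also: NT is the 2HG producing partner of a matched IDH1 knockdown line; potency is read from the fitted curve at half-maximal effect; 0% = DMSO-treated cells and -100% = media-only wells without cells; nearly all actives have a fitted effect of over 55% in size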
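Viability of the 2HG-overproducing fibrosarcoma line after 48 hours of compound exposure at 37 degrees C was determined by luminescence with CellTiter-Glo, and concentration-effect curves were then fitted and categorized.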
* hit, by the source's call; ? = inconclusive; · = no result given; [ ] = remark or other dose. This is one part of a sample in which hits are shown more often than they occur. Unless noted, calls follow the shape of the dose curve; as a rule, active = well fitted curve in the direction sought with a large enough effect; inconclusive = small, poorly fitted or top-dose-only effect, or another doubt; inactive = no such curve, though single readings can be large; an effect the other way counts as inactive or inconclusive. Unless noted, % is scaled to controls: 0 for no effect and ±100 for the full control effect.

SMILES | 12-LOX inh | IL1B secr inh | TDP1 cell CPT | TDP1 cell noCPT | HT1080 IDH1KD tx | HT1080NT lethal
O=C(C(=O)N1CCN(C(=O)c2ccco2)CC1)c1ccccc1 | 6% | 31 | 0% | 6% | 20% | 17%
Oc1c(CN2CCOCC2)cc(CN2CCOCC2)c(O)c1O | 61% | 14 | 18µM* | ? | -2% | 4%
CCC(C(=O)N1CCN(c2ccc(OC)cc2)CC1)n1nc(C)n2c(cc3occc32)c1=O (stereo unspecified) | ? | · | 18µM* | 18µM* | · | ·
Cc1c(CCO)sc[n+]1CC(=O)c1ccc(F)cc1 | · | · | -13% | -5% | · | ·
COc1ccccc1OCCSc1nc(-c2ccc(C(C)(C)C)cc2)nc2cc(=O)[nH]n12 | 0% | · | 13µM* | ? | · | ·
COc1ccc(-c2ccc(NS(=O)(=O)c3ccccc3)cc2)nn1 | -2% | · | ? | 15µM* | · | ·
CC1(C)CC(=O)C=C(NC2=CC3OC(c4ccccc4)OCC3OC2=O)C1 (stereo unspecified) | -2% | -25 | 5.8µM* | 6.5µM* | 21µM* | ?
Cc1cc(OCc2cc(C(=O)N(C)CCc3cnn(C)c3)no2)cc(C)c1Cl | -1% | -59* | 13µM* | 21µM* | -23% | -13%
COc1ccc(OCC(=O)NCC(c2ccc(OC)cc2)N2CCCCC2)cc1 (stereo unspecified) | -26% | 0 | -16% | 6% | -1% | 0%
CCOC(=O)c1ccc(S(=O)(=O)N2CCN(C(=O)c3cccc(S(=O)(=O)N4CC(C)OC(C)C4)c3)CC2)cc1 (stereo unspecified) | -2% | -20 | 16µM* | 9.2µM* | -9% | 1%
CCCCOCCCNC(=O)C[C@@H]1C[C@@]2(C(=O)OCC)CCCC=C2N(Cc2cccc3ccccc23)C1=O | ? | ? | 18µM* | 13µM* | ? | ?
COc1ccc([C@H]2N[C@]3(CCCN(Cc4ccc(C(F)(F)F)cc4)C3=O)[C@H]3C(=O)N(C)C(=O)[C@@H]23)cc1 | ? | 22 | ? | ? | 7% | 12%
Cc1cccc(OCC(=O)N2CCC(c3n[nH]c(=O)n3Cc3ccc(F)cc3)CC2)c1 | 17% | · | · | · | · | ·
OCCN1CCN(CC/C=C2/c3ccccc3CSc3ccccc32)CC1 | 5% | 0 | ? | ? | -21% | -10%
COc1ccc(CCNC(=O)c2cnn(-c3ccc(F)cc3)c2C2CCN(C(=O)OC(C)(C)C)CC2)cc1OC | 11% | · | ? | ? | · | ·
CCOc1ccccc1NC(=O)CN1CCC(C(=O)c2ccc(F)cc2)CC1 | -11% | -4 | 21µM* | 26µM* | -9% | -4%
O=S(=O)(c1ccc(Cl)cc1)c1snnc1-c1ccccc1 | 0% | -115* | 5.2µM* | 4.1µM* | 7.3µM* | 12µM*
O=c1[nH]c(SCCOc2cccc3ccccc23)nc2ccccc12 | -6% | 20 | ? | 7.3µM* | 7% | ?
CCOC(=O)CN1C2=NCCN2c2ccccc21 | 11% | 18 | 5% | -7% | 3% | 7%
COc1cc2c(NC3CCN(C)CC3)nc(N3CCCN(C)CC3)nc2cc1OCCCCN(C)C | · | · | -25% | ? | · | ·
N#C/C(=C/c1ccc(N2CCCCCC2)o1)c1ccc(Cl)cc1 | · | -102* | 15µM* | 18µM* | 2.2µM* | 5.6µM*
Nc1nc(NC(=O)c2ccc(F)cc2)ns1 | 4% | -73* | -3% | 3% | -10% | 2%
COc1cc2c(cc1OC)CN(CC(=O)Nc1ccc(Cl)cc1Cl)CC2 | 0% | 12 | 21µM* | 21µM* | -9% | -12%
Cc1ccc(CN2CCC3(CC2)CN(c2ncccn2)CC3CO)cc1C (stereo unspecified) | 13% | · | · | · | · | ·
Cc1cc(C)cc(N2C(=O)CCSC23C(=O)N(Cc2ccccc2)c2ccccc23)c1 (stereo unspecified) | -7% | · | 5.8µM* | 5.8µM* | · | ·
SMILES | 12-LOX inh | IL1B secr inh | TDP1 cell CPT | TDP1 cell noCPT | HT1080 IDH1KD tx | HT1080NT lethal
Cc1cc(-c2nc(-c3ccc(S(=O)(=O)N4CCOCC4)cc3)cs2)ccc1F | -29% | · | · | · | · | ·
Cc1ccc(NC(=O)CSc2nc3ccccc3c(=O)n2CCCC(=O)NCCCN2CCOCC2)cc1 | -11% | ? | -1% | -10% | -16% | -9%
COc1cccc(NC(=O)CSc2nc3ccccc3cc2Cc2ccccc2)c1 | -18% | -15 | ? | ? | 4% | 9%
O=c1[nH]c(Nc2ccccn2)cc2ccccc12 | ? | 24 | ? | ? | 2% | 7%
Cc1cc2c(=O)n(C)c(SCC(=O)NCC3CCCO3)nc2s1 (stereo unspecified) | 0% | 16 | 6% | -1% | 1% | 2%
CCN(CC(=O)Nc1c(F)cccc1F)C(=O)c1cccc(S(=O)(=O)N2CCCc3ccccc32)c1 | 298% | 22 | ? | 16µM* | -12% | -5%
COCc1nc2nccc(-c3ccc(OC)cc3F)n2n1 | -9% | · | · | · | · | ·
Fc1ccccc1-c1csc(=Nc2cccnc2)n1CC1CCCO1 (stereo unspecified) | -13% | -66* | ? | ? | -23% | -21%
CCOC(=O)C1(Cc2cccc(OC)c2)CCN(Cc2cccc(OC)c2O)CC1 | ? | ? | 23µM* | 21µM* | ? | ?
Cc1ccc(OC(C)C(=O)Nc2ccc3c(c2)n(C)c(=O)n3C)c(C)c1 (stereo unspecified) | 45µM* | -9 | ? | ? | -13% | -16%
CCCCNC(=O)C1(C)CCN1Cc1cc(C)ccc1C (stereo unspecified) | 4% | 0 | 23µM* | ? | 17% | 2%
